Bioassay records (PubChem BioAssay)
AmpC detergent – inhibitors of E. coli AmpC beta-lactamase with detergent. P00811. AmpC hydrolysis of nitrocefin, absorbance 480 nm, 0.01% Triton. Potency, µM (top dose mostly 114 µM), for inactives: at the top dose activity change, negative = inhibition, hits mostly inhibitors. 370,000 compounds, 0.041% hits. AID 485294;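 note: 0% = no-compound wells and -100% = no-enzyme wells; nearly all actives have a fitted effect of over 25% in size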
Target sequence (P00811 whole entry, looked up): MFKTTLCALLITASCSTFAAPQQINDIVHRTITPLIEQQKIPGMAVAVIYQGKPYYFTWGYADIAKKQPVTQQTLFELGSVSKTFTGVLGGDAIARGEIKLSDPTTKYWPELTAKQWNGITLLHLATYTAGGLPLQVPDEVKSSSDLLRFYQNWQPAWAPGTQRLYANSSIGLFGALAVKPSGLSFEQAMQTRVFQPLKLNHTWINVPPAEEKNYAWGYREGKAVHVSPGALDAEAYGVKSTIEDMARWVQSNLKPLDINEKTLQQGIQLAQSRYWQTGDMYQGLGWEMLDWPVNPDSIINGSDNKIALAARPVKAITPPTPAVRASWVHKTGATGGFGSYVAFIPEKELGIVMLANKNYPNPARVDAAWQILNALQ
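AmpC (5.3 nM in the dispensed reagent) in 20 mM phosphate pH 7.0 with 0.01% (detergent screen) or 0.0001% Triton X-100 was preincubated with compounds for 15 min at room temperature. Nitrocefin was then added from an 800 uM solution, and hydrolysis was followed at 480 nm.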
AmpC no deterg – blocks E. coli AmpC beta-lactamase in detergent-free assay | P00811 | AmpC nitrocefin hydrolysis, absorbance 480 nm, 0.0001% Triton | Potency, µM (series often up to 57.1 µM), for inactives: top-dose activity change, negative = inhibition, hits mostly inhibitors | 330,000 compounds, 0.52% hits;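 note: plate controls were no compound for no effect and no enzyme for full effect; nearly all actives have a fitted effect of over 20% in size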
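AmpC (5.3 nM in the dispensed reagent) in 20 mM phosphate pH 7.0 with 0.01% (detergent screen) or 0.0001% Triton X-100 was preincubated with compounds for 15 min at room temperature. Nitrocefin was then added from an 800 uM solution, and hydrolysis was followed at 480 nm.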
LmPK inhibitor – inhibitors of Leishmania mexicana pyruvate kinase | Q27686 | purified LmPK, Kinase-Glo ATP luminescence, 1 h | Potency, µM (highest dose often 57.5 µM), for inactives: top-dose activity change, negative = inhibition, hits mostly inhibitors | 290,000 compounds, 0.37% hits | AID 1721
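Purified LmPK (0.1 nM) converted ADP (0.1 mM) to ATP with PEP (0.5 mM) in imidazole buffer pH 7.2 with KCl and MgCl2, 1 h at room temperature. ATP was read by Kinase-Glo luminescence; data normalized to uninhibited and no-enzyme controls.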
TbPYK inhibitor – blocks Trypanosoma brucei pyruvate kinase; TbPYK enzyme, Kinase-Glo Plus ATP luminescence, 45 min; Q57TT1; Potency, µM (doses to about 76.8 µM), for the others: at the top dose activity, negative = inhibition, hits mostly inhibitors; 410,000 compounds, 0.12% hits; note: nearly all actives have a fitted effect of over 50% in size
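Enzyme and substrate buffer are dispensed first and compound is pin-transferred. ADP at 130 uM final then starts the reaction, which runs 45 min at room temperature. Detection reagent is added for 10 min before luminescence is imaged.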
RE007 growth inh – less growth of the S. pombe RE007 Vpr strain; S. pombe RE007 Vpr strain, BacTiter-Glo ATP luminescence, 24 h; Potency, µM (top dose mostly 92.2 µM), inactives show at the top dose activity change, negative = less growth, hits mostly inhibitors; AID 651644; 360,000 compounds, 0.21% hits; active = well fitted falling curve with a large enough effect; inconclusive = small, poorly fitted or top-dose-only effect; inactive = no such curve, though single readings can be large or run the other way; note: nearly all actives have a fitted effect of over 50% in size
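Fission yeast strain RE007, carrying one chromosomally integrated HIV-1 vpr copy, was seeded at OD 0.01 in PMG+AL medium with 23 nL pinned compound. After 24 h at 30 °C and 99% humidity, viability was read by BacTiter-Glo luminescence.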
Giardia FBPA inh-1 – blocks Giardia fructose-bisphosphate aldolase activity; purified Giardia FBPA; 290,000 compounds, 0.71% hits; Potency, µM (top dose mostly 59.6 µM), for the others: top-dose activity, negative = inhibition, most hits filed as inhibitors; note: nearly all actives have a fitted effect of over 55% in size
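40 nM FBPA preincubated 10 min at RT with compound (up to 57.5 uM final), then substrate plus GAPDH/TPI/NAD/arsenate coupling and diaphorase/resazurin added. Fluorescence read after 20 min at RT, 525/598 nm.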
Giardia growth – blocks growth of Giardia lamblia trophozoites; shares compounds with Giardia FBPA inh-1; Giardia lamblia trophozoite growth inhibition; 1,500 compounds, 5% hits; AID 2785; Potency, µM (highest dose often 57.5 µM), for the others: top-dose activity change, negative = inhibition, usual class: inhibitors;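 note: trophozoites exposed to compound for 48 h at 37 °C; nearly all actives have a fitted effect of over 70% in size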
Mammalian tox – mammalian cytotoxicity of Giardia aldolase inhibitor hits; shares compounds with Giardia FBPA inh-1; mammalian cell viability counter-screen, qHTS; Potency, µM (top dose mostly 57.5 µM), without a hit: at the top dose viability change, negative = toxicity, usual class: inhibitors; 1,500 compounds, 4% hits; AID 2786;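 note: Chinese hamster ovary cells used as mammalian cytotoxicity surrogate; viability measured as cellular ATP by luminescence; compound exposure lasted 48 h before reading; nearly all actives have a fitted effect of over 60% in size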
Giardia FBPA inh-2 – confirmation of Giardia fructose-bisphosphate aldolase inhibitors; shares compounds with Giardia FBPA inh-1; purified Giardia aldolase enzyme activity, qHTS; Potency, µM (highest dose often 57.5 µM), without a hit: at the top dose activity change, negative = inhibition, most hits filed as inhibitors; 1,500 compounds, 5% hits; note: nearly all actives have a fitted effect of over 45% in size
Rabbit aldolase – blocks rabbit muscle aldolase in Giardia aldolase selectivity test. shares compounds with Giardia FBPA inh-1. Rabbit muscle FBPA enzyme inhibition, selectivity counter-screen. Potency, µM (series often up to 57.5 µM), for inactives: at the top dose activity, negative = inhibition, hits mostly inhibitors. 1,500 compounds, 4% hits; note: nearly all actives have a fitted effect of over 60% in size
GAPDH counter – GAPDH inhibition flagged for Giardia aldolase hits. GAPDH coupling enzyme counterscreen, biochemical, qHTS. shares compounds with Giardia FBPA inh-1. Potency, µM (highest dose often 57.5 µM), inactives show top-dose activity change, negative = inhibition, usual class: inhibitors. 1,500 compounds, 6% hits. AID 2795; note: nearly all actives have a fitted effect of over 55% in size
The depositor's hits bear a star; ? = inconclusive; · = no result given; [ ] = dose if it differs, or a comment. Only some compounds are listed: those with a hit (about 1.4% of all), similar ones and a draw of the others. Unless noted, calls come from the whole dose curve; as a rule, active = well fitted curve in the direction sought with a large enough effect; inconclusive = small, poorly fitted or top-dose-only effect, or another doubt; inactive = no such curve, though single readings can be large; an effect the other way counts as inactive or inconclusive. Unless noted, % is set by controls: 0 for no effect and ±100 for the full control effect; potency is the fitted concentration of half-maximal effect.

SMILES	AmpC detergent	AmpC no deterg	LmPK inhibitor	TbPYK inhibitor	RE007 growth inh	Giardia FBPA inh-1	Giardia growth	Mammalian tox	Giardia FBPA inh-2	Rabbit aldolase	GAPDH counter
Cc1ccc(CN2C(=O)C(=O)c3cc(Br)cc(C)c32)cc1	6.1%	·	·	-6.9%	·	·	·	·	·	·	·
C(=N\Nc1ccc2nncn2n1)/c1ccccn1	1.1%	-25.4%	-9.7%	-0.6%	4.7%	14.1µM*	-5.6%	?	5.2%	-4.1%	7.1%
COC(=O)c1ccc(NC(=O)CCc2c(C)nn(-c3ccc(N4CCCCC4)nn3)c2C)cc1	17.1%	·	·	-3.3%	·	·	·	·	·	·	·
CCN(c1ccc(OC)cc1)S(=O)(=O)c1ccc2[nH]c3c(c2c1)CCCCC3	0.7%	·	·	-1.6%	·	·	·	·	·	·	·
COc1ccccc1-c1nc2c(c(SCc3cc(C)ccc3C)n1)Cc1c(CO)cnc(C)c1O2	1.2%	·	·	5.3%	·	·	·	·	·	·	·
COc1ccc(C(=O)Oc2ccc(C(c3c(C)[nH][nH]c3=O)c3c(C)[nH][nH]c3=O)cc2OC)cc1	8.9%	·	·	-6.4%	·	·	·	·	·	·	·
CCCC(=O)NC(c1ccco1)c1cc([N+](=O)[O-])c2cccnc2c1O (stereo not drawn)	-7.5%	-17.8%	-15.3%	-2.8%	-17.6%	7.06µM*	?	-7.3%	-28.0%	-25.4%	?
S=c1nc[nH]c2nc[nH]c12	?	-13.3%	-4.5%	-11.4%	8.2%[18.4 µM]	7.94µM*	17.3%[38.3 µM]	7.94µM*	?	5.2%	-5.8%
CCOc1ccc(CNc2ccc(N3CCCC3)cc2)cc1	0.6%	-8.6%	1.2%	-19.6%	-25.2%	0.5µM*	-14.1%[38.3 µM]	-10.5%	?	?	?
COC(=O)[C@@H](N)CS	-8.0%	-21.4%	1.8%	1.7%	-10.0%[18.4 µM]	15.8µM*	3.1%[10.4 µM]	0.5%	3.9%	10.9%	13.3%
CCN(C(=O)c1nn(-c2ccc(OC)c(Cl)c2)c(=O)c2c1c1ccccc1n2C)c1cc(OC)ccc1OC	1.2%	·	·	-5.4%	·	·	·	·	·	·	·
O=S(=O)(N=C1C=CC(=NS(=O)(=O)c2ccccc2)c2ccccc21)c1ccccc1	·	·	·	-5.1%	-11.0%	·	·	·	·	·	·
COc1cccc(Cc2nc3ccccc3nc2SCC(=O)N2CCCc3ccccc32)c1	17.9%	·	·	-10.4%	·	·	·	·	·	·	·
COc1ccc(OC)c(S(=O)(=O)NNC(=S)Nc2ccc3c(c2)OCO3)c1	-11.4%	-26.7%	-0.3%	-11.6%	-12.0%	8.91µM*	9.1%[38.3 µM]	-0.8%	-16.0%	-10.4%	-16.6%
Cc1ccc(C(=O)N2CCc3cc(CNS(=O)(=O)c4ccc(Cl)s4)ccc32)cc1	11.8%	·	·	2.2%	·	·	·	·	·	·	·
O=S(=O)(Nc1ccccc1O)c1cccc2cccnc12	-2.6%	-33.5%	6.6%	-1.2%	12.5%	-25.2%	·	·	·	·	·
